This is one part of a sample in which hits are shown more often than they occur.
ALOX12 inh: blocks human arachidonate 12S-lipoxygenase. P18054. purified 12hLO, xylenol orange hydroperoxide absorbance. Potency, µM (series often up to 108 µM), for the others: top-dose activity change, negative = inhibition, actives largely listed as inhibitors. 580,000 tested, 1.1% active; further: on the % scale 0 is the no-effect control and ±100 the full control effect
Target sequence (P18054 whole entry, looked up): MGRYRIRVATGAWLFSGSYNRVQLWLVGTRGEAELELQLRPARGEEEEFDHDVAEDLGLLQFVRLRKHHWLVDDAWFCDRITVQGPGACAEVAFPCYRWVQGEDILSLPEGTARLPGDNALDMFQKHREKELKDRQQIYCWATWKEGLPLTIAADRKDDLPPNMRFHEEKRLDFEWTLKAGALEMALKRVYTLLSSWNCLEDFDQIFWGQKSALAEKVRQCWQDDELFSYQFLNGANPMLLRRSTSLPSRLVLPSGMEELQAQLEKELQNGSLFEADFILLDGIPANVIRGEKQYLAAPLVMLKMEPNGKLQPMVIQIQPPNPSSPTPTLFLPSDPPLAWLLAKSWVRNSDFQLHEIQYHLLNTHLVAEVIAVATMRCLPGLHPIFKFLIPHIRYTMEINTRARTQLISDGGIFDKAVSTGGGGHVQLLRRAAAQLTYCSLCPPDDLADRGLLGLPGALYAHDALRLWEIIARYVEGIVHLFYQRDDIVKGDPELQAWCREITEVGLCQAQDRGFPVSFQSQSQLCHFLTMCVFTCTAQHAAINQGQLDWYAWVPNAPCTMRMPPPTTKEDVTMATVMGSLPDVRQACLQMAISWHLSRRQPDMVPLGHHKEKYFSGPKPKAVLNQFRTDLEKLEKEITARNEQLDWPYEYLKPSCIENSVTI
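Purified human 12hLO at 150 nM in 25 mM Hepes, 0.01% Triton X-100, pH 7.0, preincubated 15 min at room temperature with compound. Reaction started with 40 uM arachidonic acid, 30 min at room temperature. Hydroperoxide measured by Fe-xylenol orange, 573/405 nm absorbance ratio.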
Sfp inh: Sfp phosphopantetheinyl transferase inhibition; Biochemical Sfp PPTase activity, qHTS; Potency, µM, without a hit: largest response in the series, negative = inhibition, usual class: inhibitors; 310,000 tested, 3.5% active; AID 1490;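 further: the enzyme is Sfp with the accession as filed and its product quenches rhodamine fluorescence; 0% = enzyme reaction without inhibitor and -100% = no enzyme wells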
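After 15 min at room temperature with compound, 15 nM Sfp received 5 uM rhodamine-CoA plus 12.5 uM BHQ-2-ybbR (50 mM Hepes pH 7.6, 10 mM MgCl2). Rate came from the fluorescence difference over 30 min, ex 525/em 598 nm.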
VDR inh: blocks the human vitamin D receptor | Potency, µM, for the others: max response, negative = inhibition, most hits filed as inhibitors | P11473 | 400,000 tested, 0.93% active | VDR-SRC2-3 peptide fluorescence polarization, 2 h | AID 504847; further: on the % scale 0 is the no-effect control and ±100 the full control effect
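Fluorescence polarization assay measuring small-molecule disruption of VDR binding to the coregulator peptide SRC2-3. Compounds were pin-transferred (23 nl) into the reagent mix and incubated 2 h at room temperature before reading.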
G9a inh: blocks human histone lysine methyltransferase G9a | G9a H3K9 monomethylation, AlphaScreen, 2 h | Potency, µM (titrated, usually from 102 µM), for inactives: at the highest dose activity, negative = inhibition, actives largely listed as inhibitors | 350,000 tested, 8.8% active | AID 504332; further: on the % scale 0 is the no-effect control and ±100 the full control effect; nearly all actives have a fitted effect of over 75% in size
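AlphaScreen detection with an anti-monomethyl H3K9 antibody quantified product after a 2 h room-temperature reaction containing 500 nM biotinylated H3K9 peptide, 20 µM SAM and 20 nM enzyme, which had been preincubated 15 min with compound.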
GRP78 ERSR act: ER stress response induction in glioma. U87-MG GRP78 promoter luciferase reporter, 16 h. Potency, µM, without a hit: at the top dose activation, most hits filed as activators. 420,000 tested, 0.02% active. AID 602332; further: series mostly up to about 76 µM; % of control where 0% means no effect; nearly all actives have a fitted effect of over 35% in size
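Stably transfected U87-MG human glioma cells carrying a GRP78-based luminescent sensor were seeded at 1000 cells/well, pin-dosed with compounds and incubated 16 h. Luciferase reagent was then added, and end-point luminescence was read after 10 min at room temperature.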
* marks the source's active call; other numbers are inactive results; ? = inconclusive; . = no result given; [ ] = remark or other dose. The call rests on the fitted dose curve; in most records, active means well fitted curve in the direction sought with a large enough effect; inconclusive means small, poorly fitted or top-dose-only effect, or another doubt; inactive means no such curve, though single readings can be large; an effect the other way counts as inactive or inconclusive. Potency means the concentration at half of the fitted maximal effect.

SMILES | ALOX12 inh | Sfp inh | VDR inh | G9a inh | GRP78 ERSR act
C=CCn1c(N)c(C(=O)NC2CCCCC2)sc1=S | 0% | 16µM* | -6% | -40%[59 µM] | -2%
Cc1ccc(NS(=O)(=O)c2c(C)[nH]c(=O)[nH]c2=O)c(C)c1 | 13% | 0% | 13% | 37% | -3%
CCOC(=O)c1[nH]c(C)c(/C(Br)=C/Br)c1C | 6.3µM* | . | . | . | .
CCCCn1c2ccccc2c2nnc(SCC(=O)NC3=NN=C(c4ccccc4)CS3)nc21 | -18% | -4% | . | 28µM* | .
Brc1ccc(C2Nc3cccc4cccc(c34)N2)o1 | . | ? | -26% | 20µM* | 2%
O=C(CNCC1CCCCC1)Nc1ccccc1N1CCCCC1 | ? | ? | 12% | ? | 0%
COc1cc2c(cc1OC)CN(C(=O)CSc1nnc3scc(-c4ccccc4)n13)CC2 | 1%[57.4 µM] | 71µM* | -16% | 14µM* | -2%
O=C(NC1CCS(=O)(=O)C1)C1CCCCN1S(=O)(=O)c1ccc(Cl)cc1 (configuration not stated) | -14%[57.4 µM] | -22% | -12% | 28µM* | 0%
CC(=O)NS(=O)(=O)c1ccc(Nc2ccc([N+](=O)[O-])c3nonc23)cc1 | -9% | 6% | 1% | -14%[59 µM] | -2%
Cc1cccc(C)c1NC(=O)CSc1nnc(NC(=O)c2ccccc2C(=O)O)s1 | ? | 17% | -9% | 50µM* | 1%
CN(Cc1cccnc1)C(=O)CNC(=O)COc1ccccc1 | -27% | -1% | 7% | 24% | -2%
COc1ccc(-n2nc3cc(C)c(N)c(Br)c3n2)cc1 | 28µM* | 40µM* | -1% | ? | -2%
CCOC(=O)C1CCC(CNCc2ccccc2C)CC1 (configuration not stated) | -5% | 5% | -10% | 50µM* | 0%
COC(=O)c1cc(C)nc2c1C(=O)C(=O)C=C2N1CCOCC1 | ? | -11% | ? | 45µM* | -14%
O=C(Nc1cccc(-c2nn3cnnc3s2)c1)c1ccccc1 | -5% | . | . | . | .
O=[N+]([O-])c1ccc(S(=O)(=O)N2CCN(Cc3ccco3)CC2)cc1 | 0% | 56µM* | 6% | ? | -1%
O=C(CSc1nnc(Cc2ccccc2)o1)Nc1ccc(Br)c(Cl)c1 | -1% | . | . | . | .
O=C(N/N=C/c1ccc(-c2ccccc2C(=O)O)o1)c1cccs1 | ? | 50µM* | -3% | 8.9µM* | -2%
Cc1ccc2c(c1)-c1c(ssc1=S)C(C)(C)N2C(=O)CSC1=NCCS1 | -10% | -2% | 3% | ? | -4%
COc1cc(C2CC(=O)Nc3c2ncn3-c2ccccc2Br)ccc1O (configuration not stated) | 63% | . | . | . | .
O=C(O)C(Cc1ccccc1)N1C(=O)/C(=C/c2cccs2)SC1=S (configuration not stated) | ? | -22% | 79µM* | 22µM* | -1%
CCOC(=O)C1CCN(Cc2cc(Cl)c3ccccc3c2O)CC1 | . | ? | ? | 45µM* | 28µM*
CCCCn1c(=O)c(-[n+]2ccccc2)c([O-])c2ccccc21 | -1% | 14µM* | 3% | 8.9µM* | -3%
CCOc1ccc(CNc2cccc(SC)c2)cc1 | -21% | 10% | 0% | 28µM* | 1%
CCN(CC)S(=O)(=O)c1ccc2oc(Nc3ccc(OC)cc3OC)nc2c1 | -11% | -6% | -1% | -7% | -3%
SMILES | ALOX12 inh | Sfp inh | VDR inh | G9a inh | GRP78 ERSR act
Cc1ccccc1CC(=O)N1CCCn2cc(-c3cccc(C#N)c3)nc21 | 15% | . | . | . | .
Cc1ccc(-c2csc(NC(=O)CSc3nc4ccccc4c(=O)n3CCCN(C)C)n2)cc1 | ? | 56µM* | -15% | 40µM* | -8%
CN(C)CCCNC(=O)COc1ccc(-c2nn(C)c(=O)c3ccccc23)cc1 | 3% | . | . | . | .
Cc1ccc(CNC(=O)Nc2ccc(F)cc2)n1C | ? | -10% | 18% | 50µM* | ?
COc1cc(/C=C/CN2CCC(CO)(CC3CCCCO3)CC2)ccc1O (configuration not stated) | -2% | 13% | -18% | 56µM* | -5%
CCOC(=O)N1CCN([C@H]2CS(=O)(=O)C[C@@H]2S(=O)(=O)c2ccc(C)cc2)CC1 | -43% | . | . | . | .
COc1ccc(/C=N/n2c(COc3ccccc3)n[nH]c2=S)cc1OC | ? | ? | -6% | 1.3µM* | -2%
CSc1ccc(C2NC(=O)c3c(sc4c3CCN(C)C4)N2)cc1 (configuration not stated) | 96% | ? | -7% | 40µM* | 0%
Cc1ccc(/C=C/C(=O)NCc2cccs2)o1 | -1% | 10µM* | -8% | 13µM* | 1%
CN1CCN(CC#CC(C)(O)C2CC3C=CC2C3)CC1 (configuration not stated) | ? | -2% | -9% | 22µM* | -3%
CCN(CC)CCNC(=O)c1ccc(NC(=O)c2ccc(C(=O)c3ccccc3)cc2)cc1 | . | . | 3% | 7.1µM* | -2%
O=c1ccc(-c2cc(-c3cccc4cn[nH]c34)cn3cncc23)c[nH]1 | 32µM* | . | . | . | .
O=C(O)c1ccc2[nH]c3c(c2c1)CSCC3 | . | 40µM* | 45µM* | ? | -4%
O=[N+]([O-])c1cc(CN2CCN(c3ccccc3)CC2)c(O)c2ncccc12 | ? | 24% | 1% | ? | -3%
Cc1ccc(NC(=S)Nc2ccc3[nH]c(=O)[nH]c3c2)cc1 | -1% | ? | ? | 50µM* | 5%
COc1ccc(Nc2nc(N)c([N+](=O)[O-])c(N3CCOCC3)n2)cc1 | 0% | -1% | -9% | ? | -3%
c1ccc(C2NCCn3cccc32)cc1 (configuration not stated) | ? | -14% | 12% | 50µM* | -2%
Cc1ccc(-c2cnoc2NC(=O)CSc2nc(-c3ccccc3)cc(=O)[nH]2)cc1 | -52% | . | . | . | .
Cc1cc(C)n(-c2nc(C)c(C)c(=O)n2CC(=O)Nc2ccc(OC(F)(F)F)cc2)n1 | -3% | . | 14% | 0%[59 µM] | -3%
CC(C)(C)c1ccc(C(=O)CCCSC2=C(C#N)C(c3ccco3)C3=C(CCCC3=O)N2)cc1 (configuration not stated) | 0% | 50µM* | -13% | ? | -3%
Cc1cc(N/N=C/c2cccc(Br)c2)nc2ccccc12 | -19% | 20µM* | 0% | 74%[59 µM] | 5%
Cc1ccccc1-c1nsc(SCC(=O)NCc2ccc3c(c2)OCO3)n1 | 0% | -21% | -14% | 35µM* | -2%
O=C1C2=C(Nc3ccccc3SC2c2ccccc2)c2ccccc21 (configuration not stated) | 1% | . | . | . | .
O=C(NC(=S)Nc1ccccc1Br)C1CCC1 | ? | 4% | -14% | 22% | 4%
